SMILES strings stand for the structures. Calls of active or inactive are those of the source.

From PubChem BioAssay come the findings set out here.

The target of one assay is Albumin (Bos taurus) (UniProt P02769). Briefly: compounds binding labelled BSA control protein – biochemical, small-molecule microarray, Alexa647 label, 635/667 nm fluorescence, artefact control for SMM control protein annotation, profiling panel (AID 1118).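 Also: score merges 667 nm emission intensity and signal-to-noise per printed compound spot.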 The settings on record: BSA-A647 binding, fluorescence 635 nm, higher = more signal.
Chain of Albumin (Bos taurus) (P02769 whole entry, looked up): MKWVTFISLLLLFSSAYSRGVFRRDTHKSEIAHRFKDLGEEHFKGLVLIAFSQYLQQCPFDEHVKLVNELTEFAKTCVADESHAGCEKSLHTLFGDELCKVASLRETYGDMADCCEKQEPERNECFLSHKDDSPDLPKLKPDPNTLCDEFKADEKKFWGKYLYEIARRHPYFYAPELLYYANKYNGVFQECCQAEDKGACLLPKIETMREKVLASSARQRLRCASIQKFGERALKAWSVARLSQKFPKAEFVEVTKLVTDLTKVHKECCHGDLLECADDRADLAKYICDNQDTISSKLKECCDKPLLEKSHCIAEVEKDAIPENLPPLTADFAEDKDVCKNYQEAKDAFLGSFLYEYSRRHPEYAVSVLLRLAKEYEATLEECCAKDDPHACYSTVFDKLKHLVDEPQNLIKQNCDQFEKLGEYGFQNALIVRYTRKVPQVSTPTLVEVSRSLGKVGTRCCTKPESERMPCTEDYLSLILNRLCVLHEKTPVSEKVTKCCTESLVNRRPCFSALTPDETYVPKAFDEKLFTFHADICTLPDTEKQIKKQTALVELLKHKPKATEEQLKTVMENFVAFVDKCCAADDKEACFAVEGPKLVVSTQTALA
Assay [1] in a line: probe aXIP binding to arrayed compounds – biochemical, NeuroSMM set, 635/667 nm fluorescence, primary screen (AID 1119).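 Also: probe is the protein aXip251-270 applied at 1 µg/mL to compound-printed slides; binding of probe to printed compounds measured as 667 nm fluorescence plus signal to noise.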 The settings on record: small-molecule microarray, higher = more signal, called active from +8 up or from −8 down.
Assay [2] can be described thus: probe aNOTCH3 binding on compound microarray – biochemical, small-molecule microarray, 635/667 nm fluorescence, primary screen (AID 1120).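 Also: probe is a biotin-tagged antibody raised against NOTCH3 rather than NOTCH3 protein; score merges spot fluorescence near 667 nm with spot signal to noise.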 The settings on record: higher = more signal.
A short description of assay [3]: probe aNOTCH2 binding on compound microarray – biochemical, small-molecule microarray, 635/667 nm fluorescence, primary screen (AID 1121).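 Also: score merges feature fluorescence read at 667 nm with its signal to noise.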 The settings on record: higher = more signal.
Assay [4] concerns the target Carbonic anhydrase 2 (Homo sapiens) (UniProt P00918). Briefly: compounds binding carbonic anhydrase 2 – biochemical, small-molecule microarray, Alexa647-labelled CAII, profiling panel (AID 1122). The settings on record: CAII-A647 binding fluorescence, higher = more signal.
Assay [5] in a line: COS7 lysate on small-molecule microarray, probe aHis, 635 nm (AID 1123).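 Also: z-score combines 667nm fluorescence intensity with signal-to-noise per printed compound spot.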 The settings on record: COS7 cell lysate, fluorescence, higher = more signal.
Assay [6] in a line: probe aLAP1 signal on lysate-treated microarray – cell lysate, small-molecule microarray, COS7 lysate, primary screen (AID 1124).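 Also: lysate comes from COS7 cells expressing LAP1 and is applied at 0.3 µg/mL; score merges spot fluorescence near 667 nm with signal-to-noise over triplicate slides.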 The settings on record: probe aLAP1, fluorescence, higher = more signal.
The subject of the next assay is Sam68 (KHDRBS1). Briefly: compounds binding KHDRBS1 protein – biochemical, small-molecule microarray, 635 nm fluorescence, primary screen (AID 1125).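 Also: score merges 667 nm channel intensity with signal to noise over triplicate slides.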 The settings on record: higher = more signal.
Assay [7] deals with Chordin-like protein 2 (CHRDL2). Briefly: compounds binding chordin-like 2 – biochemical, small-molecule microarray, 635 nm fluorescence, primary screen (AID 1126).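 Also: printed compound slides probed with Chrdl2 protein at 4 µg/mL for 1 h at 4 C; score merges 667 nm emission intensity with signal to noise over three replicate slides.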 The settings on record: fluorescence 635 nm, higher = more signal.
The target of assay [8] is Concanavalin-A (Canavalia ensiformis) (UniProt P02866). The experiment in a line: compounds binding concanavalin A lectin – biochemical, small-molecule microarray, Alexa647 label, 635 nm, artefact control for SMM control protein annotation, primary screen (AID 1127).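 Also: z combines 667 nm emission intensity with signal-to-noise across three replicate slides.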 The settings on record: ConA-A647 binding fluorescence, higher = more signal.
Chain of Concanavalin-A (Canavalia ensiformis) (P02866 whole entry, looked up): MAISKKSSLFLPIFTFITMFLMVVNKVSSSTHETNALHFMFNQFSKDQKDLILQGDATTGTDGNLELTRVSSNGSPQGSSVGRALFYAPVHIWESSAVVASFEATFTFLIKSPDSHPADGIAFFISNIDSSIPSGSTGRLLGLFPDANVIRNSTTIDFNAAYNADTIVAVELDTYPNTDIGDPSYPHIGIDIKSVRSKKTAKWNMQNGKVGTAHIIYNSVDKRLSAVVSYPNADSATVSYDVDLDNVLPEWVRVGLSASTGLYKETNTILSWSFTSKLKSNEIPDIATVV
Assay [9] can be described thus: compounds binding Alexa647 anti-His antibody – biochemical, small-molecule microarray, 635 nm fluorescence, artefact control for SMM control protein annotation, primary screen (AID 1128).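 Also: score merges feature fluorescence with signal-to-noise for each printed compound spot.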 The settings on record: higher = more signal.
Assay [10] deals with Human papillomavirus type 1a E7 protein (residues 1-88). The experiment in a line: HPV1a E7 small-molecule binders, primary screen, biochemical, small-molecule microarray, residues 1-88, 635 nm (AID 1129). The settings on record: small-molecule microarray binding, fluorescence 635 nm; higher = more signal.
Assay [11] addresses Focal adhesion kinase 1 (Homo sapiens) (UniProt Q05397). Briefly: PTK2 protein binding on printed compound slides – biochemical, small-molecule microarray, 635/667 nm fluorescence, BSA, DTT, primary screen (AID 1130).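 Also: composite of spot emission at 667 nm and signal to noise over triplicate slides.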 The settings on record: 635 nm fluorescence, higher = more signal.
Assay [12] relates to Fibrinogen (Alexa647-labelled). Briefly: Alexa647-fibrinogen binding to printed small molecules – biochemical, small-molecule microarray, 635/667 nm fluorescence, artefact control for SMM control-protein annotation, profiling panel (AID 1131).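 Also: z-score merges 667 nm fluorescence with per-spot signal-to-noise over triplicate slides.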 The settings on record: fibrinogen-A647 binding fluorescence, higher = more signal.
Assay [13] has as its target Follistatin (Homo sapiens) (UniProt P19883). The experiment in a line: FST protein binding to printed compounds – biochemical, small-molecule microarray, 635/667 nm fluorescence, primary screen (AID 1132). The settings on record: 635 nm fluorescence, higher = more signal.
Assay [14] addresses Fibroblast growth factor 2 (Homo sapiens) (UniProt P09038). The experiment in a line: basic fibroblast growth factor binding to printed compounds – biochemical, small-molecule microarray, 635/667 nm fluorescence, primary screen (AID 1133). The settings on record: FGF2, fluorescence 635/667, higher = more signal.
A short description of assay [15]: JC-1 mitochondrial potential readout, lung cancer cells – cell-based, A549, JC-1 fluorescence, basal, 24 h, 100 nL, profiling panel (AID 1138).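 Also: A549 lung adenocarcinoma cells under basal conditions with no added stimulus; test concentration not given here.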 The settings on record: higher = more signal.
For the next assay, the system named is Lefty1. The experiment in a line: Lefty1 protein binding to printed compounds – biochemical, small-molecule microarray, 635/667 nm fluorescence, primary screen (AID 1139). The settings on record: fluorescence 635/667, higher = more signal.
Assay [16] deals with wheat germ agglutinin (Triticum aestivum), Alexa647-labelled. Briefly: Alexa647-WGA lectin binding to printed small molecules – biochemical, small-molecule microarray, 635/667 nm fluorescence, artefact control for SMM control-protein annotation, profiling panel (AID 1140).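 Also: score merges 667 nm feature emission with signal to noise over triplicate slides.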 The settings on record: WGA-A647 binding, 635 nm fluorescence, higher = more signal.
The target in assay [17] is Luciferin 4-monooxygenase (Photinus pyralis) (UniProt P08659). Briefly: inhibition of purified Photinus pyralis luciferase – biochemical, luminescence, purified enzyme, 2006 set, primary screen (AID 1141).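 Also: cell-free assay with purified firefly luciferase at 100 ng per well in PBS; test concentration not given here.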 The settings on record: purified firefly luciferase, SteadyGlo luminescence, 30 min; higher = more signal, called active from +8 up or from −8 down.
Chain of Luciferin 4-monooxygenase (Photinus pyralis) (P08659 whole entry, looked up): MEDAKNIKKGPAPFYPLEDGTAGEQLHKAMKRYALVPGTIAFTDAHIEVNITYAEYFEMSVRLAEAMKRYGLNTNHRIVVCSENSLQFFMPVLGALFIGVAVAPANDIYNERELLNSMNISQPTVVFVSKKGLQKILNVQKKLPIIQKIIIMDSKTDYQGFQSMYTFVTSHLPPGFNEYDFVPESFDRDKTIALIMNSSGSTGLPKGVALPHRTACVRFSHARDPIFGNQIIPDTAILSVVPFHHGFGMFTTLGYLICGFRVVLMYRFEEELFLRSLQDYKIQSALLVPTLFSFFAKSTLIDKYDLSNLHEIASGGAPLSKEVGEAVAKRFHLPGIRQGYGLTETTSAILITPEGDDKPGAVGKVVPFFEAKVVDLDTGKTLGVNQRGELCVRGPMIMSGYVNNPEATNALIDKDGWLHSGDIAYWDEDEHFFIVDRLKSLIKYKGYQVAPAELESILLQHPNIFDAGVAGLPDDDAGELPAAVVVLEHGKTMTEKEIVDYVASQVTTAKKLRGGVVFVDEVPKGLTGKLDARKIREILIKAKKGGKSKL

Chain of Focal adhesion kinase 1 (Homo sapiens) (Q05397 whole entry, looked up): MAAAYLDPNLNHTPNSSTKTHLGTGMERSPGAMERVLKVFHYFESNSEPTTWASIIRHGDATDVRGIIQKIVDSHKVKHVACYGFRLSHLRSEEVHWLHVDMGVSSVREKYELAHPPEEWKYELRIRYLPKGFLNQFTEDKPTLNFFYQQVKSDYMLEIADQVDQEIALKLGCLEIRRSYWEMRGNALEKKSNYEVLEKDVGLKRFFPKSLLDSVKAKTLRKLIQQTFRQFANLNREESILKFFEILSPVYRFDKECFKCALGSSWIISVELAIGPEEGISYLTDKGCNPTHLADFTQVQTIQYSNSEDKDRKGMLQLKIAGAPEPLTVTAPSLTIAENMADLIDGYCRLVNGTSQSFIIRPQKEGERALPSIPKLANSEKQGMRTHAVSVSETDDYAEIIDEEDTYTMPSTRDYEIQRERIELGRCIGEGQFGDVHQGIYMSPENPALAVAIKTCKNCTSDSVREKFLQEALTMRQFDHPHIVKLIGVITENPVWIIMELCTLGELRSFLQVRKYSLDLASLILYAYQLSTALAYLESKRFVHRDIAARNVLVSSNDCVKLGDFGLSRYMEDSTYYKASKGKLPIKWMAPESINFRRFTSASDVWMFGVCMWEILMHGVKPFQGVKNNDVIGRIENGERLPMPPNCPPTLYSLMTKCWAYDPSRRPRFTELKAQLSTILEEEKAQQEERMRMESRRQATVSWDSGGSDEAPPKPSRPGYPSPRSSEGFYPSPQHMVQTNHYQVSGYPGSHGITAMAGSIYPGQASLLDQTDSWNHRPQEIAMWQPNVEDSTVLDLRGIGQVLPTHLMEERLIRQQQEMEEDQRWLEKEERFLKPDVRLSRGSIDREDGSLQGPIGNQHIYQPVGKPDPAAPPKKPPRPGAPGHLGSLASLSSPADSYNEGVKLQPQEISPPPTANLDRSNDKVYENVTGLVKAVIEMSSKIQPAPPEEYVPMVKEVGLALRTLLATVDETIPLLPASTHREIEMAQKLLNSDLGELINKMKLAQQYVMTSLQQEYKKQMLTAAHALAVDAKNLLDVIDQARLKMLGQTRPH
Chain of Fibroblast growth factor 2 (Homo sapiens) (P09038 whole entry, looked up): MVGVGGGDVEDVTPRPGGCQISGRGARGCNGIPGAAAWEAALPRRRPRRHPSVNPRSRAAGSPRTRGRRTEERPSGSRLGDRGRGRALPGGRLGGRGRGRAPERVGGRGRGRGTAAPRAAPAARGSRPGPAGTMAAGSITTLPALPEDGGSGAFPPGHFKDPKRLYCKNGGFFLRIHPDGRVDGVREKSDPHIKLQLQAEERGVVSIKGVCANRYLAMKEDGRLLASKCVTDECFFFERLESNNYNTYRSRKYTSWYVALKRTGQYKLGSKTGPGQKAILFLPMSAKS
Chain of Follistatin (Homo sapiens) (P19883 whole entry, looked up): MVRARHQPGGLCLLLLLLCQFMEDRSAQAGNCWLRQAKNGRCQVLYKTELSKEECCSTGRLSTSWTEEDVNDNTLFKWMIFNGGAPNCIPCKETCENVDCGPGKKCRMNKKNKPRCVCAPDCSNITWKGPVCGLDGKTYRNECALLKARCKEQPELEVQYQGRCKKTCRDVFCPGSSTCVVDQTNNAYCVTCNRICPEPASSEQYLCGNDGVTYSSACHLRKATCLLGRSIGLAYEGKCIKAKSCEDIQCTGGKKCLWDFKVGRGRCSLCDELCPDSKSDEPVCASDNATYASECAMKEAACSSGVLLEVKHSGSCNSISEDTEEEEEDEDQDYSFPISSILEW

With `COc1ccc(-c2cc3c(c(-c4ccc(Oc5ccccc5)cc4)n2)[Si](C(C)C)(C(C)C)OC3)cn1`, the composite z-score in the assay with Albumin (Bos taurus) was -0.344; in assay [2], -0.0311; in assay [3], -0.132; in assay [4], -0.163; in assay [5] it was 0.0687; in assay [6], -0.232. For the same molecule, the composite z-score with Sam68 (KHDRBS1) was -0.0667; in assay [7] it was -0.0581; in assay [8], 0.478; in assay [9], 0.0674; in [10], -0.221; in assay [11], 0.158. In addition, the composite z-score is -0.424 in assay [12]; 0.525 in [13]; -0.224 in [14]; 0.278 in the assay on Lefty1; -0.12 in assay [16]. For the same molecule, in [1], the composite Z-score was -0.108 (inactive). Besides, the results for the z-score in [15] and in [17] were -0.0734 and 0.223 (inactive), respectively.

For `CN(C)CCCCCCNC(=O)[C@H]1C[C@H]2C(=O)N3CCC[C@H]3C(=O)N2[C@H]1c1ccc(O)cc1`, the composite z-score with Albumin (Bos taurus) is -0.584; in assay [2], 0.377; in [3] it was -0.0438; in [4], 0.561; in assay [5] it was 2.04; in [6], 0.81. Besides, the composite z-score with Sam68 (KHDRBS1) came to 1.34; in [7], 1.43; in assay [8], 1.22; in assay [9], 2.74; in assay [10], 1.24; in [11], 1.03. In addition, the composite z-score was 0.678 in assay [12]; 1.34 in [13]; 1.48 in assay [14]; 1.39 in the assay with Lefty1; 0.622 in [16]. The composite Z-score in [1] was 0.233 (inactive). For the same molecule, the z-score in [15] is -0.727; in [17], -0.171 (inactive).

As to `COC(=O)[C@@]1(Cc2ccc(OC)cc2)[C@H]2c3cc(C(=O)N4CCCC4)n(Cc4ccc(O)c(OC)c4)c3C[C@H]2CN1C(=O)c1ccccc1`, the composite z-score with Albumin (Bos taurus) stood at 1.06; in assay [2], 1.18; in [3], 0.437; in assay [4], 0.845; in [5], 3.32; in assay [6], 1.09. Also, the composite z-score with Sam68 (KHDRBS1) came out at 0.535; in assay [7], 0.114; in assay [8] it was 0.988; in assay [9], 2.89; in assay [10], 0.926; in assay [11] it was 0.264. The composite z-score in assay [12] was 0.724; in [13] it was 0.379; in assay [14], -0.1; with Lefty1, -0.304; in assay [16], 1.11. Besides, in assay [1], the composite Z-score is 1.64 (inactive). Moreover, the z-score was 1.44 in assay [15] and 1.62 (inactive) in assay [17].

Regarding `COC(=O)[C@H](Cc1ccccc1)N[C@@H](/C=C/C1CC1)[C@H](O)Cc1ccccc1`, the composite z-score with Albumin (Bos taurus) was 0.0881; in assay [2], -0.246; in assay [3], -0.244; in assay [4] it was 0.209; in assay [5], -0.255; in [6], 0.0885. The composite z-score in the assay on Sam68 (KHDRBS1) was -0.0844; in assay [7] it was -0.0635; in assay [8], 0.65; in assay [9], -0.477; in assay [10] it was -0.236; in assay [11] it was -0.415. Moreover, the composite z-score was 0.475 in [12]; -0.405 in assay [13]; -0.489 in assay [14]; -0.21 in the assay on Lefty1; 0.319 in [16]. Moreover, the composite Z-score in assay [1] is -0.16 (inactive). The values for the z-score in assay [15] and in assay [17] were -0.349 and 0.702 (inactive), respectively.

With `C=CCOC(=O)[C@H]1[C@@H]2C(=O)O[C@@H](c3ccccc3)[C@@H](c3ccccc3)N2[C@@H](c2ccc(OCCOC(=O)[C@H]3C[C@H]4C(=O)N[C@@H](CCCCN(C)C)C(=O)N4[C@H]3c3ccc(O)cc3)cc2)[C@]12C(=O)Nc1ccc(I)cc12`, the composite z-score is 0.412 with Albumin (Bos taurus); 0.282 in assay [2]; -0.0028 in [3]; 0.493 in [4]; 1.45 in [5]; 0.651 in assay [6]. The composite z-score with Sam68 (KHDRBS1) was 1.31; in assay [7] it was 1.18; in assay [8], 1.15; in [9], 2.49; in assay [10], 1.23; in assay [11] it was 0.739. The composite z-score worked out at 0.991 in assay [12]; 1.34 in assay [13]; 1.64 in [14]; 1.59 with Lefty1; 0.784 in [16]. In assay [1], the composite Z-score was 0.432 (inactive). Besides, the values for the z-score in assay [15] and in [17] were -0.665 and 0.69 (inactive), respectively.
